Source: PubChem BioAssay AID1903 (Southern Research Specialized Biocontainment Screening …, 2009)
Values joined by “and” are separate entries in the source; they are usually repeats but may differ in a detail not shown here. Identical values can stand only once. About 1,200 (0.39%) of roughly 310,000 compounds were called active. The rule behind the calls is not given here. Not all results are given here. Potency and affinity values are given separately.

What follows are compounds tested against Large T antigen (Simian virus 40) (UniProt P03070) (assay: SV40 large T antigen inhibitors, biochemical (AID 1903)). Conditions: SV40 large T antigen ATPase/helicase inhibition assay; at 20 µM; stronger effect = higher value.
Large T antigen (Simian virus 40), sequence (P03070 whole entry, looked up): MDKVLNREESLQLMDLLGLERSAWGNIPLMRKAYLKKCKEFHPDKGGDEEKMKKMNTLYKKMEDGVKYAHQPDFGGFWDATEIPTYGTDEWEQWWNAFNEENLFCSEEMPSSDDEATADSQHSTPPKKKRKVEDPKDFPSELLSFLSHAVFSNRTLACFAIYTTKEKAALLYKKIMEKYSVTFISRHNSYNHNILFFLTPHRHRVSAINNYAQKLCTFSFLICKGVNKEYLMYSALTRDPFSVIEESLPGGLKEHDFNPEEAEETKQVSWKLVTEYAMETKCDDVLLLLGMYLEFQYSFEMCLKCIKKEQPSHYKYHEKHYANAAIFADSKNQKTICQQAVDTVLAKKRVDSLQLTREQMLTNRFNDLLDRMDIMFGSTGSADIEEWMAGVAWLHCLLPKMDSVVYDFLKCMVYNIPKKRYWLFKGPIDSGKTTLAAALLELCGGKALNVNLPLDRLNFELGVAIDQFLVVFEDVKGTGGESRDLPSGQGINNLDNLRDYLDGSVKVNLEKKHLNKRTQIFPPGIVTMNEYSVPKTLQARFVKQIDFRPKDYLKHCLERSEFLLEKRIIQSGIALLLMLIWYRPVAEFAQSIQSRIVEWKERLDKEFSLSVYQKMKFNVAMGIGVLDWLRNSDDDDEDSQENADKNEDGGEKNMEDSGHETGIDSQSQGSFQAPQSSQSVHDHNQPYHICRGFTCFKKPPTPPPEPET

inhibition, inactive:
CCOC(=O)c1c(C)nc2ccccc2c1-c1ccccc1 5.96%
COc1ccc(N/C=C/C(=O)C(F)(F)F)cc1 9.63%
CN(C)c1ccc(N/C=C/C(=O)c2ccc(F)cc2)cc1 18.2%
CN(C)c1ccc(N/C=C/C(=O)C(C)(C)C)cc1 27.8%
O=C(/C=C/Nc1ccccc1)c1ccccc1 10.3%
Cc1ccc(-c2nn(-c3ccccc3)cc2C(N)=O)o1 1%
COc1ccc(CN2CCN(C(=O)CCC(=O)Nc3nnc(C(F)(F)F)s3)CC2)cc1F 25.2%
CCn1c(C)nc2cc(C(=O)N/N=C(\C)c3ccc(N4CCOCC4)cc3)ccc21 9.23%
O=C1[C@H]2CCCC[C@H]2C(=O)N1CCCCN1CCN(c2nsc3ccccc23)CC1 11.2%
Oc1c(CN2CCCC(C(F)(F)F)C2)cc(Cl)c2ccccc12 (stereo unspecified) 6.33%
COc1ccc(CN2C(=O)CSCC2=O)cc1OC 23.5%
CC1CCCN(S(=O)(=O)c2cnc[nH]2)C1 (stereo unspecified) 16.4%
CC(=O)c1ccc([N+](=O)[O-])c(CS(=O)(=O)c2ccc(Cl)cc2)c1 2.52%
Cc1ccc(S(=O)(=O)Cc2ccc([N+](=O)[O-])cc2)cc1 12.8%
C=CCNc1nc(-c2cc3ccccc3o2)cs1 16.7%
COc1ccc([C@@H]2CC=C(C(=O)O)[C@H](c3cccc(Cl)c3)N2S(=O)(=O)c2ccccc2C)cc1 20.5%
COc1ccc(-c2cc(=O)c3ccccc3o2)cc1 4.04%
COc1cc(-c2cc(=O)c3c(O)cc(O)cc3o2)ccc1O 11.8%
COc1ccc(-c2cc(=O)c3c(OC)c(OC)c(OC)c(OC)c3o2)cc1OC 8.13% and 2.63% and 16.4%
COc1cc(-c2cc(=O)c3c(O)c(OC)c(OC)c(OC)c3o2)cc(OC)c1OC 1.45%
Nc1nnc(-c2cccc([N+](=O)[O-])c2)o1 -0.81%
CCCCCCn1cc(C(=O)OCC)c(=O)c2cc(F)c(F)cc21 20.5%
CCC(C)C(NC(=O)C(N)CC(C)C)C(=O)NC(CCC(=O)OCc1ccccc1)C(N)=O (stereo unspecified) -6.23%
COC(=O)c1cc(NCc2cccs2)ccc1N1CCOCC1 36.1%
O=C(O)c1cc(NCc2cccs2)ccc1N1CCOCC1 16.1%
O=C(O)c1ccc(NCc2cccs2)cc1 5.7%
CC(=O)Nc1ccc(NCc2cccs2)cc1 15.1%
O=C(COC(=O)COc1ccccc1[N+](=O)[O-])Nc1ccc(S(=O)(=O)N2CCCCC2)cc1 9.97%
CC(=O)Nc1ccc(NC(=O)CSc2nnc(NC(=O)c3cccc(F)c3)s2)cc1 7.35%
COc1ccc(CC2(CO)COc3ccccc3C2=O)cc1 (stereo unspecified) 18%
CCn1c(SCC(=O)Nc2cc(OC)ccc2OC)nnc1C1CCCCC1 5.72%
CN(C)C(=O)COC(=O)c1cc(Cl)cc(Cl)c1N 7.1%
CCOC(=O)C1=C(CCc2ccccc2)NC(=O)NC1c1ccc(C#N)cc1 (stereo unspecified) 13.1%
O=C(Nc1ccc(N2CCOCC2)cc1)C1CCN(S(=O)(=O)c2ccccc2F)CC1 13.6%
O=C1C(Cl)=C(N2CCOCC2)C(=O)N1c1ccccc1F 11.2%
O=C1C(Cc2ccccc2)Nc2ncnc(N3CCOCC3)c2N1Cc1ccc(Cl)cc1 (stereo unspecified) 9.83%
COc1ccc(N=c2sc3ccccc3n2C)cc1 7.43%
Cn1c(=Nc2ccccc2)sc2ccccc21 -5.34%
CC1CCCCN1c1ncnc2ccccc12 (stereo unspecified) 0.555%
CC(C)OC(=O)Cc1nc2sc(-c3ccccc3)cc2c(=O)[nH]1 6.88%
CCN(CC)Cc1ccccc1Sc1ccccc1 16.5%
CN(C)Cc1ccccc1Sc1ccc(Br)cc1 9.88%
CNCc1ccccc1Sc1cccc(O)c1 25.7%
CNCc1ccccc1Sc1ccc(O)c(O)c1 -1%
CCC(C)C(NC(=O)c1ccc(Cl)cc1)C(=O)Nc1cccnc1 (stereo unspecified) -3.25%
CCOC(=O)c1c(NC(=O)CSc2nnnn2C)sc(CC)c1C 4.57%
O=C(N/C(=C/c1cccs1)C(=O)N1CCOCC1)c1ccccc1 6.38%
COc1ccc(Nc2nc(N3CCCCC3)c3ccccc3n2)cc1 8.24%
Cc1ccc(Nc2nc(N3CCOCC3)c3ccccc3n2)cc1 6.59%
CN1CCN(c2nc(-c3ccccc3O)nc3ccccc23)CC1 3.42%
COc1ccc(Nc2nc(N3CCCC3)c3ccccc3n2)cc1 17.3%
COc1ccc(OC)c(NC(=O)CSc2ccc(-c3ccco3)nn2)c1 11.7%
CC(C)(C)OC(=O)[C@H](Cc1ccccc1)NC(=O)c1nc[nH]c1C(=O)N1CCN(c2ccccc2)CC1 10.9%
Cc1cc(C(=O)NNC(=S)NCc2ccco2)n(C)n1 -6.03%
CC(=O)OCCCNc1cc(Sc2nc3ccccc3s2)c2nonc2c1[N+](=O)[O-] 22%
CCC(=O)OCCNc1cc(Sc2nc3ccccc3s2)c2nonc2c1[N+](=O)[O-] 10.9%
CC(C)C(=O)N1CCC(Cc2ccccc2)CC1 12.3%
COc1cc(Cl)c(S(=O)(=O)N2CCCC2)cc1Cl 17.9%
O=C1C=CC(=O)N1c1ccc(I)cc1Cl 8.61%
CNC(=O)COC(=O)c1nc(-n2nc(C)cc2C)ccc1Cl 1.24%
COc1ccc(C(=O)Nc2nccs2)cc1 4.19%
COc1ccc(/C=C\c2nc(O)c([N+](=O)[O-])c(=O)[nH]2)cc1O 5.95%
O=c1[nH]c(/C=C\c2ccc(O)c(Cl)c2)nc(O)c1[N+](=O)[O-] 22.7%
Cc1csc(Sc2ccc(S(=O)(=O)N3CCCC3)cn2)n1 10.9%
O=C(O)c1cc(-c2cccs2)nc2ccc(Br)cc12 15.7%
NC(=O)c1nsc(C(=O)N(c2ccc(F)cc2)C(C(=O)NCC2CCCO2)c2ccc3ncccc3c2)c1N (stereo unspecified) -0.08%
O=C(NC1CCSc2ccccc21)c1ccc(Cl)c(S(=O)(=O)N2CCOCC2)c1 (stereo unspecified) 9.03%
NS(=O)(=O)c1cccc(C(=O)NC2CCSc3ccccc32)c1 (stereo unspecified) -2.32%
COC(=O)C1=C(C)NC(=S)N(C(C)=O)C1c1ccc(OC)c(OC)c1 (stereo unspecified) 9.87%
COC(=O)Cc1c(C)c2ccc(OCC(=O)c3ccc(OC)c(OC)c3)cc2oc1=O 14.4%
Cc1csc(NC(=O)CS(=O)(=O)Cc2ccccc2)n1 0.95%
COc1cccc(NC(=O)c2cc([N+](=O)[O-])ccc2NC(=O)CNCC2CCCO2)c1 (stereo unspecified) 3.88%
Cn1c(SCC(=O)c2ccc(O)c(O)c2)nnc1-c1ccccc1 27.2%
Cc1cc(SCC(=O)c2ccc(O)c(O)c2)n2nc(C)c(-c3ccccc3)c2n1 31.3%
Cc1cc(C)nc(SCC(=O)c2ccc(O)c(O)c2)n1 35.3%
O=C(CSc1nc2ccccc2n1CCc1ccccc1)N1CCOCC1 11.6%
O=C(CSc1nc2ccccc2n1CCc1ccccc1)NC1CC1 5.51%
Cc1cc(SCC(=O)c2ccc(O)c(O)c2)nc2ccccc12 35.4%
Cc1cc(-c2nnc(CCC(=O)N(C)C(C)c3cccs3)o2)no1 (stereo unspecified) 22%
CCC(C)N(C(=O)COC(=O)COc1c(C)cc(C)cc1C)C1CCS(=O)(=O)C1 (stereo unspecified) 7.34%
COCC1CCN(C(=O)c2ccc3oc(Cc4ccc(Cl)cc4)nc3c2)C1 (stereo unspecified) 11.1%
Cc1sc2ncnc(Sc3ccccc3C(=O)Nc3ccc(C#N)cc3)c2c1C 9.82%
Cc1nn(-c2ccccc2)c(Cl)c1/C=N\NC(=O)c1cncc(Br)c1 22%
CC(=O)c1ccc(N2C(=O)NC3(CCCCC3)C2=O)cc1 3.35%
COc1cccc(-c2nc(CS(=O)(=O)CC(=O)Nc3cc(C)ccc3C)c(C)o2)c1 15.6% and 1.41%
CCN(CC)S(=O)(=O)c1ccc(N/N=C/c2ccc(O)cc2O)nc1 21.6%
CCN(CC)S(=O)(=O)c1ccc(N/N=C/c2cccnc2)nc1 9.01%
COc1cccc(/C=N/Nc2cc(Cl)nc(C)n2)c1O 21%
Cc1nc(Cl)cc(N/N=C/c2ccc(O)cc2O)n1 24.5%
COc1ccc(/C=N/Nc2cc(C)nc(NS(=O)(=O)c3ccc(C)cc3)n2)cc1 11.9%
Cc1cc(N/N=C/c2ccc(O)cc2)nc(NS(=O)(=O)c2ccccc2)n1 10.1%
COc1ccccc1C(=O)N/C(=C/c1cccc([N+](=O)[O-])c1)C(=O)Nc1cccc(C(=O)O)c1 -0.39%
O=C(O)CN1C(=O)c2ccc(Oc3ccc([N+](=O)[O-])cc3)cc2C1=O 7.08%
CCOCCCn1c(SCC(=O)Nc2ccc3[nH]c(=O)[nH]c3c2)nc2ccccc2c1=O 10.2%
O=C(Cc1c(Cl)cccc1Cl)N/N=C/c1cccnc1 17.8%
COc1cc(C(=O)CSc2nnc(-c3ccc(O)cc3)n2CC2CCCO2)ccc1NC(C)=O (stereo unspecified) 4.93%
